Hit rate of the full screen: of about 2,500 compounds, about 360 (14%) were called active. These entries were drawn from the full list. Values without a mark were called inactive.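 The calls were made as follows: active = signal-lowering compounds whose fitted half-maximal concentration AC50 is no higher than ten times their top tested concentration; inconclusive = flat curve with 30 to 70% inhibition, or poor fit; inactive = flat within 30%, signal increase, or AC50 above limit.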

In general, AC50 refers to the concentration at which the activity in the assay is half-maximal.

The nature of this assay: non-specific inhibitors of H2O2 luminol chemiluminescence – biochemical, luminescence, no ALR or DTT, cherry-pick, artefact control for ALR inhibitor project, dose response (AID 540356). The note with it: HRP/H2O2 luminol luminescence counterscreen; series mostly up to 10 µM.
Take `CCN(CC)c1ccc(NC(=O)CN2CCN(c3ccc(F)cc3)CC2)cc1`: the AC50 result is “inactive”.
Take `NC(=O)c1ccc(CSc2nc3ccccc3s2)cc1`: the AC50 entry was “inactive”.
For the compound `Cc1occc1C(=O)NCCCCc1ccccc1`, the AC50 entry is “inactive”.
For `CC(=O)N1CCN(C(=S)c2ccc(N(C)C)cc2)CC1`, the AC50 result was “inactive”.
Regarding `CCN(CC)c1ccc(NC(=O)CN2CCN(c3nc(C)cc(C)n3)CC2)cc1`, the AC50 result is “inactive”.
On to `CN=c1scc(-c2ccccc2F)n1/N=C(\C)c1cccnc1`, for which the AC50 entry was “inactive”.
The value for `CNc1nnc(-c2cccc(N(C)C)c2)s1` was 1.05 µM (active); that for `Oc1ccc(/C=N/N=C/c2ccc(O)cc2)cc1` was “inactive”; that for `COc1ccccc1NS(=O)(=O)c1cc([N+](=O)[O-])ccc1N/N=C/c1c[nH]c2ccccc12` was “inactive”.
As for `Cc1ccc(NC2CCCN(C(=O)CCc3scnc3C)C2)cc1C` (stereo not given), the AC50 result is “inactive”.
In the case of `CN(CCCNC(=O)c1cccc(N2CCCC2=O)c1)c1ccccc1`, the AC50 entry was “inactive”.
Regarding `O=[N+]([O-])c1ccc(-c2cn(-c3ccccc3F)c(=S)[nH]2)cc1`, the AC50 result was “inactive”.
The entry for `Cc1cccc(/C=N/n2c(-c3ccccc3)n[nH]c2=S)c1O` is “inactive”.
As for `Cc1ccc(CN2CCSc3ccc(C(=O)NCCCN4CCN(C)CC4)cc32)cc1`, the AC50 result was “inactive”.
Turning to `COc1ccc(N2CCN(C(=O)c3ccc(SC)cc3OC)CC2)cc1`, the AC50 entry is “inactive”.
With `Nc1ccc(-c2nc3cc(N)ccc3s2)cc1`, the AC50 entry was “inactive”.
Turning to `Cc1ccc(Nc2c(-c3ccccc3O)nc3cnccn23)cc1`, the AC50 result is “inactive”.
The value for `CCCn1cnc2cc(NCc3ccccc3O)ccc21` was “inactive”; that for `Cc1nc2ccc(-c3nc4ccc(N)cc4[nH]3)cc2[nH]1` was 4.68 µM (active).
`c1ccc(NNC2=NCCCCC2)cc1`: the AC50 was 6.06 µM (active).
The entry for `N#CCC(=O)Nc1ccc(C(=O)NCc2cccc(Cl)c2)cc1` is “inactive”; for `O=C(O)c1cc(O)ccc1NC(=O)c1cccc2ccccc12` it is “inactive”.
With `COc1cc(/C=N/NC(=O)Cn2cnc3c2c(=O)n(C)c(=O)n3C)ccc1O`, the AC50 result is “inactive”.
Regarding `COc1ccc(Br)cc1C(=O)Nc1ccc(O)cc1`, the AC50 result was “inactive”.
As for `Nc1ccc(N2CCN(C(=O)c3ccco3)CC2)cc1`, the AC50 result was “inactive”.
On to `C/C(=N\Nc1cccc(Cl)c1)c1ccncc1`, for which the AC50 result is “inactive”.
As for `Cc1ccc2c(C)c(C(=O)Nc3ccc(S(=O)(=O)Nc4onc(C)c4C)cc3)oc2c1`, the AC50 entry was “inactive”.
The value for `Cc1csc(/C(=N/OC(=O)c2ccco2)C(N)=O)n1` was “inactive”; that for `Nc1[nH]c(N=NC(=O)c2ccc(F)cc2)c2ccccc12` was more than 10 µM.
As for `COc1cccc(/C=N/NC(=O)CC2C(=O)NN=C2C)c1O` (stereo not given), the AC50 result is “inactive”.
Consider `Cc1nc(C(F)(F)F)c(C(=O)O)cc1-c1nc(-c2ccccc2)cs1`, for which the AC50 entry is “inactive”.
Turning to `O=C(O)c1ccccc1C(=O)Nc1ccc(-c2csc(-c3ccccc3)n2)cc1`, the AC50 result was “inactive”.
The value for `S=c1[nH]nc(-c2ccncc2)n1Cc1ccco1` was “inactive”.
As to `O=C(NCC(=O)N1CCN(c2ccccc2O)CC1)c1cccs1`, the AC50 result was “inactive”.
Regarding `COc1cc(/C=N/Nc2ccccc2)ccc1O`, the AC50 result was “inactive”.
Turning to `Nc1ccc2nc[nH]c2c1`, the AC50 entry is “inactive”.
`O=C(NNS(=O)(=O)c1ccc(F)cc1)c1cc2ccccc2cc1O`: the AC50 entry is “inactive”.
Take `Oc1[nH]c2ccccc2c1C1=NCCCC1`: the AC50 entry was “inactive”.
As to `COc1ccc(-c2n[nH]c(=S)n2-c2ccc(C)cc2)cc1OC`, the AC50 result is “inactive”.
Consider `FC(F)(F)c1ccc(-c2nc(=S)[nH][nH]2)cc1`, for which the AC50 entry was “inactive”.
The value for `CC(C)Cc1nc2ccc(N)cc2[nH]1` was “inactive”.
In the case of `O=C(O)C(c1ccccc1)N1C(=O)/C(=C\c2ccc(O)c(O)c2)SC1=S` (stereo not given), the AC50 is 5 µM (active).
With `Cc1ccc(C(=O)NCCSc2snnc2C)cc1`, the AC50 entry was “inactive”.
Consider `O=C1CS/C(=N/N=C/c2ccco2)N1Cc1ccc(F)cc1`, for which the AC50 entry was “inactive”.
Take `Nc1ccc2nc(NC(=O)C3CCCCC3)sc2c1`: the AC50 entry was “inactive”.
`Cc1[nH]c2ccccc2c1/C=N/NC(=O)Cc1cccs1`: the AC50 entry was “inactive”.
On to `CC(=O)Nc1nc(C)c(-c2csc(Nc3ccc(O)cc3)n2)s1`, for which the AC50 result is “inactive”.
`CCc1[nH]nc(C(=O)N2CCCC(Nc3ccc(C(C)C)cc3)C2)c1C` (stereo not given): the AC50 entry was “inactive”.
The entry for `COc1cc(C(=S)N(C)C)ccc1O` is “inactive”.
Turning to `COc1cc(/C=N/N2C(=O)C3C4C=CC(CC4)C3C2=O)ccc1O` (stereo not given), the AC50 entry was “inactive”.
In the case of `Nc1cccc(/C=C/c2ccncc2)c1`, the AC50 entry was “inactive”.
In the case of `COc1ccccc1-n1cnc2cc(NCc3ccccc3O)ccc21`, the AC50 result is “inactive”.
As to `CCN(CC)CCCN(C(=O)c1cccc(C)c1)c1nc(-c2ccc(OC)cc2)cs1`, the AC50 result is “inactive”.
The value for `Cn1c(C2CCCCC2)nc2cc(N)ccc21` was “inactive”.
Consider `CC(=O)Nc1ccc(S(=O)(=O)Nc2ccc(Nc3ccccc3)cc2)cc1`, for which the AC50 entry was “inactive”.
The entry for `COc1ccc(NCC(=O)N/N=C/C2CCCCC2)cc1` is “inactive”; for `Cc1cccc(N2CCN(C(=O)C3CCCN(S(=O)(=O)c4cnc[nH]4)C3)CC2C)c1` (stereo not given) it is “inactive”.
The entry for `O=C1CCCN1CCCNc1ncnc2c1[nH]c1ccc(Cl)cc12` is “inactive”.
For the compound `CCCCCCCc1c(C#N)c(N)[nH]c(=S)c1C#N`, the AC50 result is “inactive”.
For the compound `COc1ccc(N=C2C(=O)Nc3ccccc32)cc1`, the AC50 result was “inactive”.
Consider `CN(C)c1ccc(/C=N/Nc2ccc(-n3ccnc3)nn2)cc1`, for which the AC50 result is “inactive”.
The entry for `Cc1ccc(C2SCC(=O)N2c2ccccc2)cc1` (stereo not given) is “inactive”; for `NNC(=O)c1ccc(O)cc1O` it is “inactive”; for `O=C(NNc1cccc(Cl)c1)c1cccnc1Cl` it is 6.88 µM (active).
Consider `COc1ccc(CNc2cc(C)ccc2C)c(OC)c1OC`, for which the AC50 entry is “inactive”.
The entry for `COC(=O)[C@H](Cc1ccccc1)NC(=O)N1CCN(c2ccccc2)CC1` is “inactive”; for `Nc1ccc(-c2nc3ccccc3[nH]2)cc1` it is “inactive”; for `S=c1nccc(-c2cccs2)[nH]1` it is 3.95 µM (active).
For `Cc1cc(-c2n[nH]c(=S)n2/N=C/c2ccc(Cl)c([N+](=O)[O-])c2)n[nH]1`, the AC50 entry was “inactive”.
With `S=c1[nH]nc(C2CCCCC2)n1/N=C/c1ccccn1`, the AC50 result is “inactive”.
As for `CCN(CC)c1ccc(C(=O)N/N=C(\C)c2ccc(O)cc2)cc1`, the AC50 result was “inactive”.
With `C/C(=N\Nc1ccc(C(=O)O)cc1)c1ccc(Br)cc1`, the AC50 result was “inactive”.
With `S=c1[nH]nc(-c2ccco2)n1Cc1ccccc1`, the AC50 result is “inactive”.
Take `Oc1ccc(/C(Cc2ccccn2)=N\Nc2ccccc2)c(O)c1`: the AC50 result was “inactive”.
As for `COc1cc(CNc2ncc(-c3ccc(Cl)cc3)n2C)cc(OC)c1OC`, the AC50 result was “inactive”.

Values taken from PubChem BioAssay AID540356 (Broad Institute, 2011).
